The source of these data is PubChem BioAssay (NCATS).

Records with an inconclusive call do not appear. Active and inactive are the calls of the source. Unless noted, the call rests on the fitted dose curve; in most records, active means well fitted curve in the direction sought with a large enough effect; inconclusive means small, poorly fitted or top-dose-only effect, or another doubt; inactive means no such curve, though single readings can be large; an effect the other way counts as inactive or inconclusive.

The target in experiment [1] is Catechol O-methyltransferase (Homo sapiens) (UniProt P21964). Put plainly: Confirmatory Screen for Target Class Profiling of Small Molecule Inhibitors of Methyltransferases (AID 1745852). On activity change, negative = inhibition: on the % scale 0 is the no-effect control and ±100 the full control effect. Conditions: MTase-Glo luminescence, SAH detection, recombinant enzyme; measured here: COMT max response; stronger effect = lower value.
For experiment [2], the target named is Guanidinoacetate N-methyltransferase (Homo sapiens) (UniProt Q14353). The experiment is described as above. Conditions: MTase-Glo luminescence, SAH detection, recombinant enzyme; activity change, negative = inhibition: at 57.3 µM (top of the series) unless noted; series mostly up to 57.3 µM.
In experiment [3] the target is Nicotinamide N-methyltransferase (Homo sapiens) (UniProt P40261). The description is as above. Conditions: MTase-Glo luminescence, SAH detection, recombinant enzyme; measured here: NNMT max response; stronger effect = lower value.
Experiment [4] concerns the target Phenylethanolamine N-methyltransferase (Homo sapiens) (UniProt P11086). The experiment is described as above. Conditions: MTase-Glo luminescence, SAH detection, recombinant enzyme; measured here: PNMT max response; stronger effect = lower value.
Experiment [5] in a line: Vero cells viability qHTS for Zika virus inhibitors (AID 1347167). Further: potency means the concentration at half of the fitted maximal effect. On activity change, negative = cytotoxicity: on the % scale 0 is the no-effect control and ±100 the full control effect. Conditions: cytotoxicity counter-screen (Zika); series mostly up to 45.9 µM. The essentials: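 Luminescent ATP readout (CellTiter Glo) after 30 min at 37 degrees C gives viability; cells in DMEM + 4% FBS were treated 24 to 48 hours with compound, following overnight attachment.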
For experiment [6], the target named is Ubiquitin carboxyl-terminal hydrolase 1 (Homo sapiens) (UniProt O94782). Put plainly: Inhibitors of USP1/UAF1: Pilot qHTS (AID 504865). Further: nearly all actives have a fitted effect of over 35% in size. Further: potency means the concentration at half of the fitted maximal effect.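 On activity change, negative = inhibition: rhodamine fluorescence freed from ubiquitin-rhodamine substrate followed over time; top concentration of the series differs between compounds; on the % scale 0 is the no-effect control and ±100 the full control effect.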 Conditions: purified USP1/UAF1, Ub-rhodamine cleavage fluorescence; series mostly up to 114 µM. The method in brief: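 Kinetic fluorescence assay: 1nM USP1/UAF1, 15 min compound preincubation, then 150nM Ub-Rho; 480/540 nm.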
For orientation: In qHTS, concentration-response curves come from the screen itself.

Experiment [7] can be described thus: Cell Viability - BJ (AID 421; calls by dose curve;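 further: potency means the concentration at half of the fitted maximal effect; cells exposed to compound for 40 hours at 37 °C before readout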). Particulars: BJ fibroblast viability, qHTS. The method in brief:
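Normal human BJ foreskin fibroblasts, 1500/well in complete medium, treated 40 hr at 37 °C. Cellular ATP by CellTiter-Glo luminescence; normalized to DMSO and 100 uM tamoxifen, AC50 from Hill fit.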

Experiment [8] in a line: Cell Viability - Jurkat (AID 426;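 active means dose-dependent loss of cell ATP signal giving a full or clear fitted curve, ranked by lower potency value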; further: potency means the concentration at half of the fitted maximal effect). Particulars: qHTS. The method in brief:
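Luminescent ATP read-out (CellTiter-Glo, 20 min at room temperature) after 40 hr compound exposure at 37 °C of Jurkat E6-1 cells, 5000/well. Decreased ATP taken as cytotoxicity; AC50 from standard Hill equation.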

The nature of experiment [9]: Cell Viability - Hek293 (AID 427;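 active means compounds whose dose-response curve shows a full or clear partial loss of cell viability, called from curve shape rather than a numeric limit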;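 further: potency means the concentration at half of the fitted maximal effect; cells exposed to compound for 40 hours at 37 °C before reading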). Conditions: qHTS. The method in brief:
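HEK293 cells in complete medium were exposed to compound for 40 hr at 37 °C, then cellular ATP was read by CellTiter-Glo luminescence. Data were normalized to DMSO (basal) and 100 uM tamoxifen (100% inhibition), and AC50 came from Hill fits.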

Experiment [10] in a line: Cell Viability - HepG2 (AID 433; calls by dose curve;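 further: potency means the concentration at half of the fitted maximal effect; potency for ATP loss meaning cytotoxicity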). Conditions: qHTS. The method in brief: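 Cytotoxicity is scored as loss of intracellular ATP in HepG2 cells exposed to compounds for 40 h. Concentration-response curves, normalized to DMSO and 100 uM tamoxifen, give AC50 values.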
Experiment [11] in a line: Cell Viability - MRC5 (AID 434; calls by dose curve;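 further: potency means the concentration at half of the fitted maximal effect; potency reflects cytotoxicity seen as loss of intracellular ATP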). Particulars: MRC5 lung fibroblast viability, qHTS. The essentials:
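AC50 values come from Hill-equation fits of intracellular ATP loss, measured by CellTiter-Glo luminescence. Normal lung fibroblasts (MRC5) had 40 hr compound treatment at 37 C, normalized between DMSO and 100 uM tamoxifen.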

Experiment [12] in a line: Cell Viability - SK-N-SH (AID 435; calls by dose curve; further: potency means the concentration at half of the fitted maximal effect). Conditions: SK-N-SH neuroblastoma cell viability qHTS. The essentials:
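Cells seeded at 1500 per well and incubated 5 hr at 37 °C. Compound added, then 40 hr at 37 °C. CellTiter-Glo added, 20 min at room temperature, luminescence read.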

Experiment [13] in a line: Cell Viability - N2a (AID 540).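 Further: plate controls were DMSO alone for no effect and tamoxifen control for full effect; nearly all actives have a fitted effect of over 45% in size.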 Particulars: N2a mouse neuroblastoma cell viability; at 92.2 µM (top of the series). The method in brief: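 N2a mouse neuroblastoma, 1500 cells/well, 5 hr settle; compound 40 hr, 37 °C; CellTiter-Glo 20 min RT; luminescence; Hill-fit AC50.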
The nature of experiment [14]: Cell Viability - HUV-EC-C (AID 542). Further: on the % scale 0 is the no-effect control and ±100 the full control effect; nearly all actives have a fitted effect of over 35% in size. Particulars: HUV-EC-C endothelial cell viability, qHTS; series mostly up to 92.2 µM. The method in brief: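 Luminescent ATP read-out (CellTiter-Glo, 20 min room temperature) after 40 hr compound treatment of HUV-EC-C cells at 37 °C. Concentration-response data fitted with the standard Hill equation to give AC50; tamoxifen and doxorubicin served as positive controls.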

The nature of experiment [15]: Cell Viability - H-4-II-E (AID 543). Further: on the % scale 0 is the no-effect control and ±100 the full control effect; nearly all actives have a fitted effect of over 35% in size. Particulars: H-4-II-E rat hepatoma viability; series mostly up to 92.2 µM. The method in brief:
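qHTS, rat hepatoma H-4-II-E, 1500 cells/well; 40 hr compound exposure, 37 °C; CellTiter-Glo ATP luminescence after 20 min RT; AC50 by standard Hill fit.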

Experiment [16] can be described thus: Cell Viability - SH-SY5Y (AID 544).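 Further: 0% = DMSO alone and -100% = 100 µM tamoxifen; nearly all actives have a fitted effect of over 55% in size.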 Conditions: SH-SY5Y neuroblastoma cell viability; series mostly up to 92.2 µM. The method in brief:
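SH-SY5Y, 1500 cells/well, 5 hr pre-incubation 37 °C; cpd 40 hr 37 °C; CellTiter-Glo 20 min RT; luminescence (ATP) read. qHTS concentration-response, Hill fit → AC50. Tamoxifen, doxorubicin as positive controls.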

A short description of experiment [17]: Cell Viability - Renal Proximal Tubule (AID 545).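 Further: 0% = DMSO only and -100% = 100 µM tamoxifen; nearly all actives have a fitted effect of over 40% in size.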 Conditions: renal proximal tubule cells viability; series mostly up to 91.7 µM. The essentials:
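Cytotoxicity is scored as a concentration-dependent drop in cellular ATP in primary rat renal proximal tubule cells exposed for 40 hr. AC50 derives from Hill modelling.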

Experiment [18] can be described thus: Cell Viability - Mesenchymal (AID 546).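 Further: cells exposed to compound for 40 hours before reading; 0% = DMSO only and -100% = 100 µM tamoxifen.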 Particulars: mesenchymal cells viability, qHTS; series mostly up to 91.7 µM. The method in brief:
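CellTiter-Glo luminescence (intracellular ATP, 20 min room temperature) after 40 hr compound exposure at 37 °C of 1000 glomerulus-derived human kidney mesenchymal cells/well; AC50 values obtained by fitting qHTS concentration-response data to the Hill equation.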

Experiment [19] can be described thus: qHTS Assay for Identification of Small Molecule Inducers of Hypoxia Response (AID 2120; active means well fitted curve in the direction sought with a large enough effect in the signal ratio, with a control signal flat, not every such curve was filed as active; the % refers to the signal ratio; further: 0% is about no effect). Particulars: hypoxia response reporter cells, beta-lactamase ratio readout; series mostly up to 104 µM. The method in brief:
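Read-out: CCF4 FRET emission ratio 460nm/530nm (excitation 405nm), converted to %Activity, with AC50 fitted across a compound titration. ME-180 cells carried an HRE-driven beta-lactamase reporter; compound exposure 17 h, 37 degrees C.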

The target in experiment [20] is Vitamin D3 receptor (Homo sapiens) (UniProt P11473). In words: qHTS assay for small molecule antagonists of vitamin D receptor signaling (AID 588541; calls by dose curve;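 further: receptor activated by calcitriol during compound treatment; on the % scale 0 is the no-effect control and ±100 the full control effect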). Particulars: HEK293T VDR-UAS-bla, beta-lactamase ratio, antagonist mode; series mostly up to 76.7 µM. The essentials:
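Antagonist-mode beta-lactamase reporter assay: HEK293T VDR-UAS-bla cells were exposed to titrated compound alongside 1-alpha,25-dihydroxyvitamin D3 at 3 nM final for 16 h. Values were normalized to the 50 nM agonist control and DMSO basal, with IC50 and efficacy from Hill equation fits.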

Chain of Ubiquitin carboxyl-terminal hydrolase 1 (Homo sapiens) (O94782 whole entry, looked up): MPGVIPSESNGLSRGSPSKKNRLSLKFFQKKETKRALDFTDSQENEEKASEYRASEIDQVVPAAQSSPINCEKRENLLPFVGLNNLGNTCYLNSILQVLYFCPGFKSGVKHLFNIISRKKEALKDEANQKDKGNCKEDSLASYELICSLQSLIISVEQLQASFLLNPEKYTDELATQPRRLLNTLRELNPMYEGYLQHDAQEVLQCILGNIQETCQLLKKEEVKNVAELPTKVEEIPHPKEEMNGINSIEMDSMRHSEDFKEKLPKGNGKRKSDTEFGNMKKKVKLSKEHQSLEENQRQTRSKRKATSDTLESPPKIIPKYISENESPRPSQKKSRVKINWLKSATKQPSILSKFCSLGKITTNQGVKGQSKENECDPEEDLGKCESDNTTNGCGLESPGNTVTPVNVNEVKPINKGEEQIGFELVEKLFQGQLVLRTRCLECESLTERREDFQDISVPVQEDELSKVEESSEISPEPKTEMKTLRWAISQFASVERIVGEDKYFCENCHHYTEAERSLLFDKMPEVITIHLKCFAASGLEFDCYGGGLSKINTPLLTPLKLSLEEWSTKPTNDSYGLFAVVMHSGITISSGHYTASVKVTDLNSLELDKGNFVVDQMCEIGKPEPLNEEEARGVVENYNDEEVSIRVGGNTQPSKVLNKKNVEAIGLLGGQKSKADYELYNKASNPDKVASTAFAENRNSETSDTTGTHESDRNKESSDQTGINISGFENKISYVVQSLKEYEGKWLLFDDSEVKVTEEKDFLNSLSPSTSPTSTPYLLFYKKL
Chain of Nicotinamide N-methyltransferase (Homo sapiens) (P40261 whole entry, looked up): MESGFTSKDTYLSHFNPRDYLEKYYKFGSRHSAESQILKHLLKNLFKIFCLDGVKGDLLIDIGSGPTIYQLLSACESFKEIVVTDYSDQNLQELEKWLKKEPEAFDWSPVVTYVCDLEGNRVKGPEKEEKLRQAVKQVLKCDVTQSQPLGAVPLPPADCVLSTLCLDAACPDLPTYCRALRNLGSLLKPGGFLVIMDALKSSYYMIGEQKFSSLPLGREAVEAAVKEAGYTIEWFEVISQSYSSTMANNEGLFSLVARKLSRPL
Chain of Phenylethanolamine N-methyltransferase (Homo sapiens) (P11086 whole entry, looked up): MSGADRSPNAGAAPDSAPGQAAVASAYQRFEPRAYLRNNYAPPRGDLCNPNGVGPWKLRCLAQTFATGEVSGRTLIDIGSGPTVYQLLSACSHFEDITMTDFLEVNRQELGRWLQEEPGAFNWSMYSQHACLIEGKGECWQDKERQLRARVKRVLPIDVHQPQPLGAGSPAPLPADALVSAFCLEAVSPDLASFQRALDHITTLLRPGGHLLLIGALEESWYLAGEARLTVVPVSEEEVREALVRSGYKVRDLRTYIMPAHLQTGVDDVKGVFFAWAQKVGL
Chain of Vitamin D3 receptor (Homo sapiens) (P11473 whole entry, looked up): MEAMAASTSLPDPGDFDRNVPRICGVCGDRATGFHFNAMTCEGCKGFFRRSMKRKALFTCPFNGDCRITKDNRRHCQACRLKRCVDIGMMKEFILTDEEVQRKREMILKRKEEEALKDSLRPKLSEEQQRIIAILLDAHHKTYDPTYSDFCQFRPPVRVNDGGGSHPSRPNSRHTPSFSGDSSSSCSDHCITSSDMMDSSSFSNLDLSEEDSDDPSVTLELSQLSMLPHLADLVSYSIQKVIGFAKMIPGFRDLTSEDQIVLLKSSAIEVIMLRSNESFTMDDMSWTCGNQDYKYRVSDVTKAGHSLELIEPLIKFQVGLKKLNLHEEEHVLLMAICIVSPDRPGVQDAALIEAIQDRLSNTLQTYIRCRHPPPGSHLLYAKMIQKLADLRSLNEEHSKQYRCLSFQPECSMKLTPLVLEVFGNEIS
Chain of Catechol O-methyltransferase (Homo sapiens) (P21964 whole entry, looked up): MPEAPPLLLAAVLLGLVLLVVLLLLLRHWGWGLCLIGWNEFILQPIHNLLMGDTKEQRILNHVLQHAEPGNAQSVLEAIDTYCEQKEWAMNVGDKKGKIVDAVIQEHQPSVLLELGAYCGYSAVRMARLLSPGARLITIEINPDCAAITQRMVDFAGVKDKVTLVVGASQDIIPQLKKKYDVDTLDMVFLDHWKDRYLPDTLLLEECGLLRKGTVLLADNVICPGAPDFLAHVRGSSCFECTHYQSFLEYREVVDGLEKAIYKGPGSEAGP

For the molecule `CC(C)OC(=O)c1ccnc2cc(C(OCCN3CCCCC3)c3ccccc3Cl)sc12` (stereo not given), the activity in experiment [1] was 3.41%; in experiment [3] it was -30.3%; in experiment [4], -6.38%. The activity change, negative = inhibition in [2] came out at 8.86%.

In the case of `CC(C)=CCC[C@]1(C)C=Cc2c(O)c3c(c(CC=C(C)C)c2O1)O[C@]12C(=C[C@@H]4CC1C(C)(C)O[C@@]2(C/C=C(/C)C(=O)O)C4=O)C3=O`, the Potency in experiment [5] is 8.29 µM (active).

Consider `CCOC(=O)c1ccnc2cc(C(OCCN3CCCCC3)c3ccccc3Cl)sc12` (stereo not given), for which the activity in experiment [1] was -1.68%; in experiment [3] it was -18.4%; in experiment [4], -4.81%. Also, the activity change, negative = inhibition in experiment [2] amounted to 9.58%.

In the case of `C[C@@H]1[C@@H]2Cc3ccc(O)cc3[C@@]1(C)CCN2CCc1ccccc1`, in experiment [5], the Potency result is “inactive”.

On to `C[N+](C)(C)CC(=O)[O-]`, for which, in experiment [6], the Potency result is “inactive”.

As for `Clc1ccc([C@@H]2C[C@H]3CC[C@@H]2N3)cn1`, the Potency entry in [6] is “inactive”.

Turning to `N#Cc1ccc(N2CCN(C(=O)COc3ccc4[nH]cc(CCN)c4c3)CC2)cc1`, the activity in experiment [1] was -2.1%; in [3], 2.26%; in experiment [4], 2.22%. Besides, the activity change, negative = inhibition in experiment [2] came to 0.371%.

For the molecule `O=Cc1ccccc1`, the Potency in experiment [7], in experiment [8], in experiment [9], in experiment [10], in [11] and in experiment [12] was > 92 µM (inactive) in each case. Further, the activity change, negative = cytotoxicity in experiment [13] is 6.11% (inactive). Besides, the outcome in experiment [14], in experiment [15], in [16], in experiment [17], in [18] and in experiment [19] was “inactive” each time. Besides, the outcome in [20] was “inactive”.

For `COC(=O)c1ccccc1C(=O)OC`, the Potency in experiment [7], in experiment [8], in experiment [9], in experiment [10], in experiment [11] and in experiment [12] was > 92 µM (inactive) each time. Further, in experiment [13], the activity change, negative = cytotoxicity is 4.28% (inactive). Moreover, the outcome in [14], in [15], in experiment [16], in [17], in experiment [18] and in [19] was “inactive” throughout. The outcome in [20] is “inactive”.

Regarding `CCOc1cc(C=O)ccc1O`, the Potency in [7], in [8], in experiment [9], in experiment [10], in experiment [11] and in experiment [12] was > 92 µM (inactive) each time. Besides, the activity change, negative = cytotoxicity in [13] was -1.75% (inactive). For the same molecule, the outcome in experiment [14], in experiment [15], in [16], in experiment [17], in experiment [18] and in experiment [19] was “inactive” throughout. The outcome in experiment [20] was “inactive”.

Regarding `C[C@H]1[C@H]2Cc3ccc(O)cc3[C@]1(C)CCN2CCc1ccccc1`, the Potency result in experiment [5] is “inactive”.

On to `Oc1cc[c]([Hg][Cl])cc1`, for which the Potency in experiment [6] was 50.1 µM (active).
